Pf growth 96h: inhibits malaria parasite growth, 96 h | P. falciparum luciferase reporter growth, 96 h | 6.9% of 320,000 active | Potency, µM (titrated, usually from 28.7 µM), usual class: inhibitors; active = well fitted inhibition curve with a large enough effect; inconclusive = small, poorly fitted or top-dose-only effect, or another doubt; inactive = no such curve, though single readings can be large or run the other way
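96 h incubation, 37 C, 5% CO2, of luciferase-reporter P. falciparum-infected RBCs (2% hematocrit, 0.05% parasitemia final) with test compounds; endpoint luminescence.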
NS1 inh: inhibitors of influenza NS1 protein function. Potency, µM (titrated, usually from 46.1 µM). 0.4% of 270,000 active. AID 2326; also: actives are rising curves; nearly all actives have a fitted effect of over 50% in size
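Recovery from NS1-induced slow growth read by OD600 in budding yeast switched to galactose assay medium (pH 6.0, -URA) at 1:100 dilution. Compound 23 nl per well; the matching strain lacking NS1 serves as control.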
Shiga toxin inh: Shiga toxin inhibition. inhibition, % at 38.7 µM. AID 2315. 9.2% of 290,000 active. Vero cells, Shiga toxin protein synthesis inhibition reporter; in the data active = inhibition mostly above about 28%, no sharp cut-off; inactive = mostly below about 43%
Pf growth 48h: inhibits P. falciparum growth in the first generation, 48 h; Potency, µM (doses to about 28.7 µM), most hits filed as inhibitors; P. falciparum luciferase growth in erythrocytes, 48 h; AID 504832; 5.9% of 310,000 active; active = well fitted inhibition curve with a large enough effect; inconclusive = small, poorly fitted or top-dose-only effect, or another doubt; inactive = no such curve, though single readings can be large or run the other way
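Luciferase-expressing P. falciparum in infected erythrocytes (2% hematocrit, 0.1% parasitemia final) in RPMI 1640/0.5% Albumax were exposed to compound for 48 hours at 37 C, 5% CO2; growth read as luminescence.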
Cycloheximide cs: counter-screen for Shiga toxin inhibitors: cycloheximide protein synthesis inhibition; cell reporter, cycloheximide protein synthesis inhibition counterscreen; max response, %; 12% of 300,000 active; AID 2314; in the data active = max response mostly above about 13%, no sharp cut-off; inactive = mostly below about 14%; also: read at 38.3 µM for the half of the compounds with a filed dose
SARS PLpro yeast-1: inhibitors of SARS-CoV papain-like protease in yeast | S. cerevisiae expressing SARS-CoV PLpro, growth rescue | 0.19% of 330,000 active | Potency, µM (series often up to 32.9 µM), actives largely listed as activators | AID 485353; also: nearly all actives have a fitted effect of over 55% in size
SARS PLpro yeast-2: Inhibits SARS-CoV PLP in yeast, hit validation | shares compounds with SARS PLpro yeast-1 | yeast expressing SARS-CoV PLpro, growth phenotype rescue | calls only | 19% of 1,000 active | AID 652038; call rule not given here
Hits are given with their value; . = inactive; ? = inconclusive; / = no result shown; + = active, no number; [ ] = remark or other dose. Rows were chosen to be rich in hits. Some 21% of all compounds tested hit in one or more screens of this group. Unless noted, calls follow the shape of the full dose curve.

SMILES	Pf growth 96h	NS1 inh	Shiga toxin inh	Pf growth 48h	Cycloheximide cs	SARS PLpro yeast-1	SARS PLpro yeast-2
Cc1cc(/C=N/n2c(COc3ccccc3)nc3ccccc3c2=O)c(O)c([N+](=O)[O-])c1	.	.	.	.	.	2.5µM	+
Cc1ccc2nc(-c3cccc(NS(C)(=O)=O)c3)cc(-c3ccccc3)c2c1	.	.	.	.	.	.	/
NC(N)=N/N=C(/c1ccccc1)c1ccc(O)cc1O	/	.	/	/	/	/	/
COC(=O)c1sc(NC(=S)NC(=O)c2cccc(Br)c2)nc1C	.	.	70	.	34	?	?
COc1cc(-c2c(C#N)c(N)nc3[nH]c(=S)[nH]c(=O)c23)ccc1O	.	.	.	/	.	.	/
Cc1nc([N+](=O)[O-])c(Sc2nc3ccc([N+](=O)[O-])cc3[nH]2)n1Cc1ccccc1	?	.	.	?	.	10µM	.
CC(C(=O)NCc1ccc2c(c1)OCO2)N1c2cccc3cccc(c23)S1(=O)=O (stereo not drawn)	.	.	.	?	.	?	+
CN1CCN(Cc2cc(Cl)c3cccnc3c2OC(=O)c2cccs2)CC1	?	.	.	?	.	11µM	.
CN(C)CCNc1oc(COc2ccc(Cl)cc2Cl)nc1C#N	?	.	.	.	.	.	/
CCN(CC(=O)Nc1cc(C)nn1-c1nc(C)cc(C)n1)Cc1ccccc1	4.1µM	.	.	/	.	?	.
CN1CCN(CCCNC(=O)c2ccc(/C=C3\Oc4ccccc4N(Cc4ccccc4F)C3=O)cc2)CC1	.	.	.	?	.	.	/
CCN(CC(=O)Nc1ccc(NC(C)=O)cc1)C(=O)CCCc1c[nH]c2ccccc12	?	/	/	.	/	.	/
CCCCC1=NN(C(=O)c2ccco2)C(O)(C(F)(F)F)C1 (stereo not drawn)	.	.	.	.	.	.	/
CCNC(=S)NNC(=O)C1CCCCC1	.	.	.	/	.	4µM	.
Cn1c(=O)c2c(nc(NCCNc3nc4c(c(=O)n(C)c(=O)n4C)n3C)n2C)n(C)c1=O	/	.	/	/	/	/	/
Cc1ccccc1NC(=O)COC(=O)CCC(=O)c1cccs1	.	/	/	?	/	.	/
CNC(=O)Oc1cccc(-c2cn3cc(OC(=O)NC)ccc3n2)c1	?	.	+	.	37	11µM	+
CC(OC(=O)c1ccc(S(=O)(=O)NCc2ccco2)cc1)C(=O)Nc1ncc(Cl)cc1Cl (stereo not drawn)	.	.	.	.	.	.	/
Cc1nc(-c2cccs2)sc1C(=O)NN	.	.	.	.	.	.	/
O=c1cc(CO)oc(C(Nc2ccccn2)c2ccccc2Cl)c1O (stereo not drawn)	?	/	.	?	.	13µM	.
COc1cccc(CNC(=O)c2cccc(NC3=NC4CS(=O)(=O)CC4S3)c2)c1 (stereo not drawn)	.	.	.	.	.	.	/
CCC1CCC2(CC1)NNC(=S)NN2	?	.	.	/	.	8.9µM	.
CN1CCN(S(=O)(=O)c2ccc(N(C)Cc3cccc(F)c3)nc2)CC1	.	/	/	.	/	.	/
COc1ccc(NC(=O)C(=O)NNC(=O)c2cccs2)c(OC)c1	.	.	.	.	.	?	.
CCCCCC(=O)Nc1ccc(Cc2ccncc2)cc1	12µM	.	.	.	.	13µM	.
SMILES	Pf growth 96h	NS1 inh	Shiga toxin inh	Pf growth 48h	Cycloheximide cs	SARS PLpro yeast-1	SARS PLpro yeast-2
COc1ccc(C(Nc2ccccn2)c2oc(CO)cc(=O)c2O)cc1 (stereo not drawn)	.	.	.	.	.	11µM	.
COc1cc(CNCc2ccc(C)cc2)cc(OC)c1OC	?	.	.	.	.	.	/
O=C(NCCCCN1CCOCC1)c1cc2ccccc2o1	/	/	.	/	.	/	/
Cc1cc(/C=N/NC(N)=S)c(C)n1-c1ccc(Cl)cc1	.	.	.	?	.	11µM	.
Cc1cccc(CN2C(=O)CCSc3ccc(Cl)cc32)c1	.	.	.	?	.	.	/
Cc1ccccc1NC(=O)C(C)OC(=O)CNS(=O)(=O)c1ccc(C#N)cc1 (stereo not drawn)	.	/	/	?	/	?	.
COc1ccc(C(=O)COC(=O)c2cnc(C)cn2)cc1OC	.	/	/	.	/	.	/
COCCC1CCCCN1C(=O)c1cc(COc2ccc(-n3cncn3)cc2)on1 (stereo not drawn)	?	.	.	.	.	?	.
CCN(CC)S(=O)(=O)c1ccc(NC(=O)CO/N=C(\N)c2ccccc2)cc1	.	/	/	?	/	.	/
COc1cc(OC)cc(C(=O)N[C@H](C(=O)OCC(=O)Nc2cccc(F)c2)C(C)C)c1	.	.	.	.	.	3.5µM	.
CC(C)(C)c1cc(C(=O)N/N=C/c2ccccc2O)n(-c2ccccc2)n1	?	.	.	?	.	14µM	.
COc1cccc(C(C(=O)NC2CCCC2)N(CC2CCCO2)C(=O)Cc2cccs2)c1 (stereo not drawn)	.	.	.	?	.	.	/
COc1ccc(/C=N/NC(=O)c2nc(-c3ccccc3)n(-c3ccccc3)n2)c(O)c1	.	.	.	?	.	2.8µM	+
N#C/C(=C/c1ccc(N2CCCCCC2)o1)c1ccc(Cl)cc1	/	.	.	/	.	.	/
COc1cc(-c2cc(C(=O)Nc3ccc(O)cc3)c3ccccc3n2)cc(OC)c1OC	?	.	.	?	.	.	/
O=C(NC1CCCC1)C(c1ccccn1)N(Cc1ccc(F)cc1)C(=O)c1csnn1 (stereo not drawn)	.	.	.	.	.	.	/
Cc1ccc2c(c1)c1c3n2CCNC3CCC1 (stereo not drawn)	.	.	.	?	.	.	/
CS(=O)(=O)NNC(=O)c1sccc1OCc1ncc(C(F)(F)F)cc1Cl	.	.	.	.	.	.	/
Cc1ccc(OC(C)C(=O)Nc2ccncc2)cc1C (stereo not drawn)	?	.	/	?	.	.	/
CCOc1ccc(NC(=S)N2CCN(S(=O)(=O)c3ccc(C)cc3)CC2)cc1	?	.	.	?	.	.	/
Cc1ccsc1C1Nc2ccc3ncccc3c2C2=C1C(=O)CC(C)(C)C2 (stereo not drawn)	1.2µM	.	.	1.7µM	.	11µM	.
CCOC(=O)C1CCN(C(=O)COc2cccc(C)c2)CC1	.	.	.	.	.	3.5µM	.
CCSc1ccccc1C(=O)N1CCN(c2ccccc2F)CC1	.	.	.	?	.	?	.
O=C(c1ccc(Br)o1)N1CCN(CCc2ccncc2)CC1	.	.	.	.	.	.	/
Cc1cccc(NC(=O)CSc2nnc(Cn3cnc4ccccc43)o2)c1	.	.	.	.	.	18µM	.
O=C(CN1CC(c2ccccc2)CC1=O)N/N=C/c1cc(Br)ccc1O (stereo not drawn)	.	.	.	.	.	10µM	+
Cc1ccc(NC(=O)CNC(c2ccccc2)c2ccccc2)c(F)c1	?	.	.	.	.	.	/
COc1ccc(OC2C(=O)N(Cc3ccc4c(c3)OCO4)C2c2cccs2)cc1 (stereo not drawn)	.	.	.	.	.	.	/
CN1CCOC(c2ccccc2)c2ccccc2C1 (stereo not drawn)	10µM	.	.	.	.	5µM	.

Screens as filed in PubChem.
